Source: PubChem (Columbia University Molecular Screening Center)
VCAM1 pot: enhances TNF alpha induced VCAM1 expression in HUVEC. 0.19% of 93,000 active. HUVEC TNFa-stimulated VCAM-1 immunofluorescence, high-content imaging; scaled per plate to unstimulated/TNFa-only wells. activation, % at 2 µM. AID 808;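 active = activation above the screen mean plus 3 SD, with well images confirming the hit on visual review, cut at about 28% in these data, passing the limit was not always enough; inconclusive = activation above that limit but images do not confirm it; inactive = activation not above that limit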;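 note: signal is the number of cytoplasmic VCAM-1 stained grains per positive cell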
VCAM1 pot confirm: potentiators of TNFa-induced VCAM1 expression, confirmation, imaging, HUVEC, triplicate retest; activation, % at 2 µM; 230 tested, under 10 active; shares compounds with VCAM1 pot; AID 1034; HUVEC TNFa-stimulated VCAM-1 immunofluorescence imaging;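 active = activation above 30% in triplicate retests at 2 µM, then confirmed by visual review of the well images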
Large screens that a line does not name were inactive (follow-up assays come after a bar, where shown). The entries come from a sample that favours hits as a whole.

CC1Cc2ccccc2N1C(=O)COc1nc2ccccc2nc1N1CCOCC1 (stereo unspecified)	none
CN1CCN(S(=O)(=O)c2ccc(Sc3nnc(-c4cccs4)n3-c3ccccc3)nc2)CC1	VCAM1 pot 59 | VCAM1 pot confirm inactive
O=C(Nc1ccc2c(c1)CCC2)c1cnccn1	none
Cc1ccc(CCN2CC(C(=O)NCCCOC(C)C)CC2=O)cc1 (stereo unspecified)	none
Cc1ccnc(SCCn2c(N3CCN(Cc4ccccc4)CC3)nc3c2c(=O)[nH]c(=O)n3C)n1	none
CCOC(=O)Cc1csc(SCC(=O)/C(C#N)=C(\C)N)n1	none
COc1nc(C)nc2c1ccc1ccccc12	none
CCCCCOP(=O)(OCCCCC)C1(NS(=O)(=O)c2ccccc2)C=CC(=O)c2ccccc21 (stereo unspecified)	none
CCOC(=O)N1CCN(/C=C(\C#N)c2nc3ccccc3s2)CC1	none
CCCC(C)NC(=O)c1cc(Cl)ccc1OC (stereo unspecified)	none
O=C(c1ccccc1)c1cc2ccccc2o1	none
CC(C)C(OC(=O)c1ccco1)C(=O)NCc1ccccc1 (stereo unspecified)	none
COc1ccc(NC(=O)C2CC2)cc1NS(=O)(=O)c1ccc(F)cc1	none
CCOC(=O)Cn1nc(/C=C/c2ccc(C(C)C)cc2)ccc1=O	none
Cc1ccc(NC(=O)CN(C)CC(=O)Nc2c(C)cccc2C)c(Br)c1	none
COc1ccc(CCC(C)NC2C3CC4CC(C3)CC2C4)cc1 (stereo unspecified)	none
Cn1c(-c2ccc3c(c2)OCO3)cnc1NCc1ccccc1	VCAM1 pot 51 | VCAM1 pot confirm inactive
OC1(c2cccc(C(F)(F)F)c2)CCN(c2ncnc3c2[nH]c2ccc(F)cc23)CC1	none
CC1CN(S(=O)(=O)c2ccc(Cl)c(C(F)(F)F)c2)CC(C)O1 (stereo unspecified)	none
Cc1ccccc1-c1nc(Cc2ccccc2)no1	none
O=C(N/N=C/C(Cl)=C\c1ccccc1)c1cnccn1	VCAM1 pot 63 | VCAM1 pot confirm inactive
CCOC(=O)c1ccc(NC(=O)CSc2nnc(COc3ccccc3)n2C)cc1	none
CC(Sc1nnc(-c2cccs2)n1-c1ccccc1)C(=O)NCc1ccco1 (stereo unspecified)	none
c1nc(N2CCOCC2)c2sc3nc(N4CCOCC4)c4c(c3c2n1)CCCC4	none
Cc1ccc(S(=O)(=O)c2cc3c(=O)n4ccccc4nc3n(Cc3ccco3)c2=N)cc1	none
NC(=O)C1CCN(C(=O)CSc2ccccn2)CC1	VCAM1 pot 41 | VCAM1 pot confirm inactive
O=S(=O)(Nc1ccc(Cc2ccncc2)cc1)c1ccc(Br)cc1	none
CCOC(=O)c1cccc(NC(=O)C(C)N2C(=O)c3ccccc3C2=O)c1 (stereo unspecified)	VCAM1 pot 36 | VCAM1 pot confirm inactive
CCCC1=C(C(=O)OCC)C(c2c(C)nn(-c3ccccc3)c2Cl)C(C#N)=C(N)O1 (stereo unspecified)	VCAM1 pot 44 | VCAM1 pot confirm inactive
CC(=NCCCNC1CCCCC1)C1=C(O)CC(C)(C)CC1=O	VCAM1 pot inconclusive | VCAM1 pot confirm inactive
CCOc1ccc(C2/C(=C(/O)c3ccc(OC)cc3)C(=O)C(=O)N2c2cc(C)on2)cc1OC (stereo unspecified)	VCAM1 pot 58 | VCAM1 pot confirm inactive
Cc1ccccc1C(=O)c1c[nH]c(C(=O)NCC2CCCO2)c1 (stereo unspecified)	none
COc1cccc(CN2CCN(c3ncccn3)CC2)c1	none
COc1ccc(C(=O)/C=C(\C)NCc2ccc3c(c2)OCO3)cc1	none
O=C(CSc1nnc(Cc2ccccc2)n1-c1cccc(Cl)c1)N1CCOCC1	none
COc1ccc(C(C#N)(CCC#N)CCC#N)cc1OC	VCAM1 pot 37 | VCAM1 pot confirm inactive
CS(=O)(=O)N(Cc1ccco1)CC(O)Cn1cc(C=O)c2ccccc21 (stereo unspecified)	none
O=C(c1cn(-c2ccccc2)nc1-c1cccs1)N1CCN(c2ccccn2)CC1	none
Cn1c(CCNC(=O)c2ccco2)nc2cc(NC(=O)NC3CCCCC3)ccc21	none
C=CCn1c(SCc2ccccc2C#N)nnc1-c1ccccc1O	none
COc1ccc(CCC(=O)NCCc2cn3c(C)csc3n2)cc1	none
CCOC(=O)c1cccc(NC(=O)CN2C(=O)C3C4C=CC(C4)C3C2=O)c1 (stereo unspecified)	none
CCN(CC)S(=O)(=O)c1ccc(C(=O)NCCCN=C2NS(=O)(=O)c3ccccc32)cc1	none
CCn1c2ccccc2c2cc(C3N=C(N)Nc4nc5ccccc5n43)ccc21 (stereo unspecified)	VCAM1 pot 54 | VCAM1 pot confirm inactive
Cc1n[nH]c(=S)c2nn(-c3ccccc3F)c(C)c12	VCAM1 pot 55 | VCAM1 pot confirm inactive
O=c1[nH]c(NCc2ccco2)nnc1Cc1ccccc1Cl	none
CCOc1ccc(OCC)c(S(=O)(=O)N2CCCCC2C)c1 (stereo unspecified)	none
COc1nc(Nc2ccc(C(C)C)cc2)nc(OC)n1	VCAM1 pot 47 | VCAM1 pot confirm inactive
O=C(NC1CC1)c1ccc(S(=O)(=O)NCC2CCCCC2)cc1	none
Brc1ccc(-c2nc(N/N=C/c3cccnc3)c3ccccc3n2)cc1	none
O=C(Cc1ccccc1)Nc1ccc2oc(-c3cccnc3)nc2c1	none
CC1CC1C(=O)OCC(=O)NC(=O)NCc1ccco1 (stereo unspecified)	none
COCCNC(=O)CSc1nc2ccccc2c(=O)n1CC1CCCO1 (stereo unspecified)	none
Cc1ccc(N2CC(C(=O)Nc3ccccc3C(=O)NC3CCCCC3)CC2=O)cc1C (stereo unspecified)	none
COc1cccc(Nc2nc(=O)[nH]nc2C)c1	none
CON/C=C(\C=Nc1ccc(Cl)cc1)c1ncc(C(F)(F)F)cc1Cl	none
Cc1c(NC(=O)C(C)Sc2n[nH]c(N)n2)c(=O)n(-c2ccccc2)n1C (stereo unspecified)	none
O=C(COC(=O)c1cccnc1Cl)c1cccc(Cl)c1	none
O=C(COC(=O)c1cnccn1)Nc1ccc2c(c1)OCO2	none
CC(C)(C)C(=O)NC(NC(=S)Nc1sc2c(c1C#N)CCCC2)C(Cl)(Cl)Cl (stereo unspecified)	none
Cc1cccc(OCC(=O)Nc2cc(C)ccc2O)c1	none
CCOc1ccccc1NC(=O)C1CC2CCCC(C1)C2=O (stereo unspecified)	none
O=C(NCc1ccccc1)C1CCCN(C(=O)Nc2ccccc2)C1 (stereo unspecified)	none
COc1ccc(C)cc1NC(=O)COC(=O)C1CC1	VCAM1 pot 56 | VCAM1 pot confirm inactive
COc1cc(C(=O)COC(=O)CNC(=O)C2CCCCC2)cc(OC)c1OC	none
S=C(Nc1ccccc1)Nc1cc(Cl)ccc1Oc1ccccc1	none
O=C(CSc1nnc2c3cc(F)ccc3nc(-c3ccccc3)n12)N1CCOCC1	none
Cn1c(Cc2ccccc2)nnc1SCC(=O)Nc1ccc2c(c1)OCO2	none
Cc1ccc(-n2ncc3c(=O)n(CC(=O)N4CCN(c5ccccc5F)CC4)cnc32)cc1C	none
COc1ccc(CNC(=O)COC(=O)C2=COCCO2)cc1	none
C=CCNC(=O)c1onc(CSc2ccccc2CC)c1C(=O)O	none
C=CCNC(=O)CN1CCC(n2c(C)nc3cc(C(F)(F)F)ccc32)CC1	VCAM1 pot 58 | VCAM1 pot confirm inactive
Cc1cc(C)c2c(n1)sc1c(N3CCN(CCO)CC3)ncnc12	VCAM1 pot inconclusive | VCAM1 pot confirm inactive
Cc1nc2ccc(F)cc2cc1C(=O)NCC1CCCO1 (stereo unspecified)	none
CCOC(=O)C1=C(c2ccccc2)OC(N)=C(C#N)C1c1ccco1 (stereo unspecified)	none
COC(=O)c1cc(OC)c(OCc2cc(C(=O)OC)oc2C)c(OC)c1	VCAM1 pot 53 | VCAM1 pot confirm inactive
O=C(NNC(=O)c1sccc1-n1cccc1)c1cccc(Cl)c1	none
COCCOC(=O)C1=C(C)OC(N)=C(C#N)C1c1ccc2c(c1)OCO2 (stereo unspecified)	VCAM1 pot inconclusive | VCAM1 pot confirm inactive
Cc1cc(C)c2c(N)c(C(=O)N3CCN(c4ncccn4)CC3)sc2n1	none
O=C(N/N=C/C(Br)=C/c1ccccc1)c1n[nH]c2c1CCC2	none
NCCN1CCN(CCN)CC1	none
Cc1cc(C(=O)OCC(=O)NC2CCCCC2)c(C)o1	none
